Drawing on article PMC10726135, “HNF4α isoforms regulate the circadian balance between carbohydrate and lipid metabolism in the liver”, this text covers binding signal for 44 sequences.

The full ranking holds about 18,000 sequences; the median of “log2 normalized intensity” is about 0.39, and the highest 2% start at about 6.6. Shown is part of a subset that was picked to be rich in the highest values.

This assay deals with T1, HNF4alpha2 (COS-7 nuclear extract) (Homo sapiens, UniProt P41235 1-474).
T1 sequence: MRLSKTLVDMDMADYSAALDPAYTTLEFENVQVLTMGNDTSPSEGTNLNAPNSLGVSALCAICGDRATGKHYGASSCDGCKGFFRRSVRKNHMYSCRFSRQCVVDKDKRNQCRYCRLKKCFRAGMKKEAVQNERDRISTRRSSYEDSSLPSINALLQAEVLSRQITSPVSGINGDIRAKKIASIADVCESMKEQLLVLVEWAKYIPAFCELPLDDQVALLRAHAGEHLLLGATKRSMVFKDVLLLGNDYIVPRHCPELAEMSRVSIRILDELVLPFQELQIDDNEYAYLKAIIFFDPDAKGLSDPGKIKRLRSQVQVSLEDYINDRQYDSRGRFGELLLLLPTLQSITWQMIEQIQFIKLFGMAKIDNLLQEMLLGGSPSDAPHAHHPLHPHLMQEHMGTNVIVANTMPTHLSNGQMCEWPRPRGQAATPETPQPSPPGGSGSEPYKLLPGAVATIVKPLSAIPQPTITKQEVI
In words: protein-binding microarray; COS-7 nuclear extract on double-stranded Agilent 4x180k PBM; binding buffer, salt, pH and temperature not given in the material; high values mean tight binding. The following applies: chain copies: 2; label: 3' end of strand 1 on the slide; dsDNA, one strand shown. In short, it runs like this: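 The binding signal is Agilent software's gProcessedSignal after background correction and normalization. Arrays were a custom Agilent SurePrint G3 4x180k design of double-stranded ~60-nt oligonucleotides with ~44,000 test sequences in quadruplicate, probed with nuclear extracts of COS-7 cells transiently expressing a human HNF4α isoform. Scans were made at 2-µm resolution on an Agilent G2565CA scanner.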
“GATGTTCTACACTGCTTACCCTGCAGTGTGGCCTAGGGAGATTAGAGTATCGGTCGA”: the binding signal worked out at 0.052 log2 normalized intensity.

As to “GGACTTTGGGCTGTGTTTTGCCCCTGCAGAGCCTAGGGAGATTAGAGTATCGGTCGA”, the binding signal came to 3.66 log2 normalized intensity.

In the case of “TCAGGAGTGATGCCAGAAGATTAGTGATGGGCCTAGGGAGATTAGAGTATCGGTCGA”, the binding signal turned out to be -0.625 log2 normalized intensity.

Take “AAGGAGCTTGGGAAGACAGATGTGATATTCGCCTAGGGAGATTAGAGTATCGGTCGA”: the binding signal stood at -0.781 log2 normalized intensity.

For the sequence “CACTGTTGCCCCTTCCAAAGTCCACCTCAAGCCTAGGGAGATTAGAGTATCGGTCGA”, the binding signal was 4.43 log2 normalized intensity.

Take “TGACCTGGTACTATGACCTTTCACCTTTTAGCCTAGGGAGATTAGAGTATCGGTCGA”: the binding signal came to 6.99 log2 normalized intensity.

“CCCTGCCACTCTTTTTTAGACTTTGACCTCGCCTAGGGAGATTAGAGTATCGGTCGA”: the binding signal worked out at 10 log2 normalized intensity.

As to “AAGCTTCACAAAGGGCTGAGGTTAAAGTCCGCCTAGGGAGATTAGAGTATCGGTCGA”, the binding signal amounted to 6.22 log2 normalized intensity.

As for “GGAATGACCTTTGATATTTGTGCCTAGTGGGCCTAGGGAGATTAGAGTATCGGTCGA”, the binding signal is 4.8 log2 normalized intensity.

Regarding “GCCACCCCCGTTAATTTCTAACCAATGCAGGCCTAGGGAGATTAGAGTATCGGTCGA”, the binding signal came to 0.623 log2 normalized intensity.

In the case of “TGCCCAGCTTGAATCACTCACTGACCTCTTGCCTAGGGAGATTAGAGTATCGGTCGA”, the binding signal is 3.98 log2 normalized intensity.

“GTAAACACAGACTTTGGAATCACAATGATAGCCTAGGGAGATTAGAGTATCGGTCGA”: the binding signal worked out at 1.97 log2 normalized intensity.

Turning to “GTGGGAGAAAGCTTTGGACTTTGGGCTGTGGCCTAGGGAGATTAGAGTATCGGTCGA”, the binding signal amounted to 5.72 log2 normalized intensity.

“AGGAATTCTGATCTTTGACCTCTCCAGGGTGCCTAGGGAGATTAGAGTATCGGTCGA”: the binding signal was 5.99 log2 normalized intensity.

As for “TCTGACCAGGCTGATTTAGCTATTTGACCTGCCTAGGGAGATTAGAGTATCGGTCGA”, the binding signal is 4.02 log2 normalized intensity.

Take “GACAGCTGGGCCCTGCCTGACCTGCCCTTTGCCTAGGGAGATTAGAGTATCGGTCGA”: the binding signal is 4.42 log2 normalized intensity.

Regarding “TGCAGCAAAACTTTAGGACTTTGAACCTTGGCCTAGGGAGATTAGAGTATCGGTCGA”, the binding signal turned out to be 8.63 log2 normalized intensity.

With “AAAGGTCATCGCACCGGCAGGGGAGAACTTGCCTAGGGAGATTAGAGTATCGGTCGA”, the binding signal amounted to 0.284 log2 normalized intensity.

Turning to “TAGGTTTGTGAGTCCAAAGGTCAGCCGGGGGCCTAGGGAGATTAGAGTATCGGTCGA”, the binding signal came to 7.74 log2 normalized intensity.

For “AATTCCAGTTTGGACTTTGATCCTGATGACGCCTAGGGAGATTAGAGTATCGGTCGA”, the binding signal was found to be 9.15 log2 normalized intensity.

“TTCTCTGTGACCTTTGGAAGGTGGGGGAGGGCCTAGGGAGATTAGAGTATCGGTCGA”: the binding signal was found to be 4.13 log2 normalized intensity.

Take “AGGGCAAAGGTCACCAGCTAAGCTGTTACTGCCTAGGGAGATTAGAGTATCGGTCGA”: the binding signal was determined as 5.12 log2 normalized intensity.

Consider “ACCAGCGTAATTCTGGCTCTTTGAGTGGTTGCCTAGGGAGATTAGAGTATCGGTCGA”, for which the binding signal was 0.76 log2 normalized intensity.

Turning to “GGAGGAGCTGTTTGACATCCAAAGTTTCCTGCCTAGGGAGATTAGAGTATCGGTCGA”, the binding signal is 0.813 log2 normalized intensity.

For the sequence “ACATCAGAAGTTGGACTTTGTACATTCCAAGCCTAGGGAGATTAGAGTATCGGTCGA”, the binding signal was determined as 7.69 log2 normalized intensity.

“TGCTTTCTTATCTGGGGGCCATTCCTCTATGCCTAGGGAGATTAGAGTATCGGTCGA”: the binding signal came to 1.1 log2 normalized intensity.

For “CCACCCACACTGCAGCAAAACTTTAGGACTGCCTAGGGAGATTAGAGTATCGGTCGA”, the binding signal was 0.141 log2 normalized intensity.

In the case of “TCCCTTGCTCCACCCTTCTATCCCCTTATCGCCTAGGGAGATTAGAGTATCGGTCGA”, the binding signal was 2.8 log2 normalized intensity.

On to “TTACCCTGCAGTGTGACCTTTGCCTTCTTGGCCTAGGGAGATTAGAGTATCGGTCGA”, for which the binding signal is 7.49 log2 normalized intensity.

For the sequence “GGACTCTGGAACCATCAGGATTCCAGAGGAGCCTAGGGAGATTAGAGTATCGGTCGA”, the binding signal was found to be 1.86 log2 normalized intensity.

With “GAATCAATGCCTGATTCCAAAGTCCACTTTGCCTAGGGAGATTAGAGTATCGGTCGA”, the binding signal was 6.91 log2 normalized intensity.

For “GTCAGAGTGCTGCATGCAAAAAGGCTGACCGCCTAGGGAGATTAGAGTATCGGTCGA”, the binding signal is 1.41 log2 normalized intensity.

Consider “AGGCTGTCAGAGTGCTGCATGCAAAAAGGCGCCTAGGGAGATTAGAGTATCGGTCGA”, for which the binding signal worked out at -0.743 log2 normalized intensity.

Turning to “TCAGAAACAGGAATTCAAAGGTGCAAAGGTGCCTAGGGAGATTAGAGTATCGGTCGA”, the binding signal is 2.06 log2 normalized intensity.

As to “CACATTCCTAGACCTTTGACCTTTATACCTGCCTAGGGAGATTAGAGTATCGGTCGA”, the binding signal was determined as 7.82 log2 normalized intensity.

As to “CACAAGCTGGGTCAACATCAGCCCTCCTAGGCCTAGGGAGATTAGAGTATCGGTCGA”, the binding signal was 1.49 log2 normalized intensity.

With “TTACCGGTGTGACTTTGGTTGGATTTCTTGGCCTAGGGAGATTAGAGTATCGGTCGA”, the binding signal stood at 1.54 log2 normalized intensity.

As to “CTGAAGAATTTGGACTTTGCACTAAAAGCCGCCTAGGGAGATTAGAGTATCGGTCGA”, the binding signal was 6.95 log2 normalized intensity.

In the case of “CCTTGGCTGTGTGACTCACCTTTGCTCTGAGCCTAGGGAGATTAGAGTATCGGTCGA”, the binding signal is 3.71 log2 normalized intensity.

Regarding “CAGATGTTTCTGCAAGCACACTGTCCTGCTGCCTAGGGAGATTAGAGTATCGGTCGA”, the binding signal is -0.824 log2 normalized intensity.

With “ACTCATTTCACATTGGTGCCCTTTGCCTTTGCCTAGGGAGATTAGAGTATCGGTCGA”, the binding signal was 3.97 log2 normalized intensity.

As to “TCTCAAAAGTTTTTCCCTTCTGTTAGAATGGCCTAGGGAGATTAGAGTATCGGTCGA”, the binding signal turned out to be -0.592 log2 normalized intensity.

Take “GGTCAACACAATCTGATAGTTGATTGATTGGCCTAGGGAGATTAGAGTATCGGTCGA”: the binding signal was 0.627 log2 normalized intensity.

On to “GGTCAAAGGTCAGTTTCTTTAAGACAAGTGGCCTAGGGAGATTAGAGTATCGGTCGA”, for which the binding signal turned out to be 5.53 log2 normalized intensity.
